IL-2 act: activators of IL-2; 360,000 tested, 0.065% active; AID 652025; activation, % (series mostly up to about 46 µM); IL-2 activation reporter assay, cell-based qHTS; stimulated with anti-CD3/CD4/CD28 beads; in transgenic mouse T cells; in the data active = activation above about 50%; inconclusive = mostly about 30% to 49%
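Using fluorescent plate cytometry, EGFP and DsRed are detected in transgenic mouse T cells stimulated 18 h at 37 degrees C with antibody-coated beads after 60 min compound pretreatment.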
ClpP mod: qHTS Assay for Activators of ClpP. 340,000 tested, 1.9% active. AID 651965, 2013. Potency, µM (series often up to 57.5 µM). purified B. subtilis ClpP, FRET peptide cleavage, 20 min; active = well fitted falling curve with a large enough effect; inconclusive = small, poorly fitted or top-dose-only effect; inactive = no such curve, though single readings can be large or run the other way; also: the source files actives as falling curves though it sought activators and does not explain the sign; nearly all actives have a fitted effect of over 65% in size
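Buffer: 100 mM Tris/HCl pH8, 100 mM KCl, 0.05% low protease BSA, 2.5% glycerol, 0.01% Tween-20. ClpP 10 microg/mL final; 20 min RT; delta FRET normalized to ADEP and DMSO controls.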
USP2a block: inhibitors of human ubiquitin-specific protease USP2a. 330,000 tested, 0.01% active. Potency, µM (series often up to 38.3 µM), hits mostly inhibitors. USP2 core, Ub-CHOP2 coupled fluorogenic reporter, 485/531. O75604
Target sequence (O75604 whole entry, looked up): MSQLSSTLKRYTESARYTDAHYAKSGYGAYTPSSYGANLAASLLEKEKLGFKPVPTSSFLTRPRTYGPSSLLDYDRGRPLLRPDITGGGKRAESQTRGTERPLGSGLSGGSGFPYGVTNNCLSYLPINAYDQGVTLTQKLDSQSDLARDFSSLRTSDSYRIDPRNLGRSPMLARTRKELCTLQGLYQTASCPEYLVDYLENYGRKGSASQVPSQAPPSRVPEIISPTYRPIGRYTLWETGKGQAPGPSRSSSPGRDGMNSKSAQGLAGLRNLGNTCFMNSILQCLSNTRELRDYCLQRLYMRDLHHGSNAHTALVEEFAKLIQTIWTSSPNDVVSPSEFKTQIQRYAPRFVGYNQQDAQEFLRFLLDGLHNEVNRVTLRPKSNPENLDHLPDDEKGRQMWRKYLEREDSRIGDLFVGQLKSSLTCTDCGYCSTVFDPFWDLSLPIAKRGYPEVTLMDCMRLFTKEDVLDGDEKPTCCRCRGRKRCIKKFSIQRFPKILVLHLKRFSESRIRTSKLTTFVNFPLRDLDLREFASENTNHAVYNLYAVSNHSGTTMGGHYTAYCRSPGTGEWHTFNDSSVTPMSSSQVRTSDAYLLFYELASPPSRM
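USP2 core (10nM final) preincubated 30min RT with compound in 20mM Tris-HCl pH 8.0, 2mM CaCl2, 2mM beta-mercaptoethanol, 0.05% CHAPS; 25nM Ub-CHOP2 plus 25nM reporter substrate added, fluorescence (Ex485/Em531) read after 60min.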
Pin1 inhibitor: inhibitors of human Pin1 | Q13526 | Pin1 FP peptide displacement, HiFluor488, 10 min | Potency, µM (doses to about 115 µM), actives largely listed as inhibitors | 390,000 tested, 0.009% active | AID 504891; active = well fitted inhibition curve with a large enough effect in the polarisation, with a control signal flat, not every such curve was filed as active; inconclusive = small, poorly fitted or top-dose-only effect, or effect the other way, or a change in a side signal; inactive = no such curve, though single readings can be large or run the other way; the % refers to the polarisation
a7 integrin act: activates integrin-mediated alleviation for muscular dystrophy; alpha7betagal myoblasts, beta-gal FDG fluorescence, 48 h; Potency, µM (doses to about 38.3 µM), hits mostly activators; 350,000 tested, 0.064% active; AID 624291; also: nearly all actives have a fitted effect of over 60% in size
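alpha7betagal+/- myoblasts (passage 13, 250/well) treated 48 h at 37C with compounds at 1:260 dilution of DMSO stock. Lysed, then beta-galactosidase activity read as FDG fluorescence (ex 480/em 540) after 30 min, with pre-read for autofluorescence.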
PKM2 act: increases activity of human pyruvate kinase M2. P14618. purified PKM2, Kinase-Glo ATP luminescence, activation; response scale: 0% is enzyme alone, no compound. Potency, µM (top dose mostly 57.5 µM), hits mostly activators. 260,000 tested, 0.34% active; also: nearly all actives have a fitted effect of over 55% in size
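ATP formation by purified human PK-M2, quantified via coupled luciferase luminescence after 1 h at room temperature with 0.1 mM ADP and 0.5 mM PEP final.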
Numbers stand for hits; 0 = inactive; ? = inconclusive; - = no result given; [ ] = another dose, or the depositor's remark. An excerpt weighted towards active compounds, which were near 1.9% of everything screened. Unless noted, calls follow the shape of the dose curve; as a rule, active = well fitted curve in the direction sought with a large enough effect; inconclusive = small, poorly fitted or top-dose-only effect, or another doubt; inactive = no such curve, though single readings can be large; an effect the other way counts as inactive or inconclusive.

SMILES	IL-2 act	ClpP mod	USP2a block	Pin1 inhibitor	a7 integrin act	PKM2 act
COc1ccc(Cn2c(=O)[nH]c3cc(C(=O)NCCCN4CCCC4)ccc3c2=O)cc1	0	0	0	0	0	0
CCOC(=O)Cc1c(C)c2ccc(N(CC)CC)cc2oc1=O	0	22.4µM	0	0	0	0
CCc1ccccc1N=C1S/C(=C/c2ccccc2OCC(=O)N2CCOCC2)C(=O)N1C	0	0	0	0	0	0
O=C(NCCc1nc2ccccc2n1CCOc1cccc2ccccc12)C1CCCCC1	-	0	-	0	-	-
COc1ccc(OC)c2c1CCC2=O	0	32µM	0	0	0	0
CC(C)CC1NC(=O)N(CC(=O)N2c3ccccc3NC(=O)C2(C)C)C1=O (stereo not given)	0	0	0	0	5.62µM	0
CCOC(=O)c1ccc2[nH]c(C)c(C)c2c1	0	0	-	0	0	-
CCOc1nc(-c2ccccc2)ccc1-c1noc(-c2ccco2)n1	0	35.5µM	0	0	0	0
N#Cc1nc(Nc2ccc(-c3ccccc3)cc2)nc(NC2CCCC2)n1	-	-	-	0	-	-
c1ccc(-c2csc3ncnc(-n4cnc5ccccc54)c23)cc1	0	?	0	0	0	0
c1ccc2c(c1)[nH]c1c(N3CCN(C4CCCCC4)CC3)ncnc12	0	32µM	0	0	0	0
COc1ccc(S(=O)(=O)N2CCOC23CCN(S(=O)(=O)c2cccs2)CC3)cc1	0	0	0	0	0	-
COc1ccc2oc(C(=O)OCC(=O)N3CCCCC3C)c(C)c2c1 (stereo not given)	0	8.91µM	0	0	0	-
C=C(c1ccccc1O)n1ccnc1	0	13µM	0	0	0	-
O=C(Nc1ccc([N+](=O)[O-])cc1Cl)c1cc(Br)ccc1O	-	0	-	0	-	-
CNC(=O)c1ccc2nc(-c3cccc(C)c3)c(-c3cccc(C)c3)nc2c1	-	0	-	0	-	-
Cc1ccc2nc(SC(C)C(=O)NC3CCCc4ccccc43)[nH]c2c1 (stereo not given)	0	25.1µM	0	0	0	0
CCCCCc1nc2c(C#N)c(-c3ccc(Cl)cc3)ccn2n1	0	28µM	0	0	0	0
O=C(Cc1ccc(OCCCCc2ccccc2)cc1)NO	-	0	-	-	-	-
Cc1cc(C)nc(N2CCC(C(=O)O)CC2)n1	0	20µM	0	0	0	0
COc1ccc(-c2nnc3n2N=C(c2ccccc2OC)CS3)c(OC)c1	-	-	-	0	-	-
O=C(c1ccc(F)cc1)N1CCOCC1	0	0	0	0	0	0
O=C(NCc1ccccc1Cl)c1ccc(NC(=O)N2CCSc3ncccc32)cc1	-	28µM	-	0	-	-
Cc1ccc2nc(-c3ccc(C)o3)c(Nc3ccccc3)n2c1	-	0	-	0	-	-
COc1ccccc1CC(=O)N1CCN(c2ccccn2)CC1	0	22.4µM	0	0	0	0
SMILES	IL-2 act	ClpP mod	USP2a block	Pin1 inhibitor	a7 integrin act	PKM2 act
CCc1nn2c(=O)cc(-c3ccncc3)nc2s1	-	-	-	0	-	-
O=C1c2ccccc2NC(c2ccccc2)N1Cc1ccco1 (stereo not given)	0	28.2µM	0	0	0	0
CCOC(=O)c1c(-c2ccc(F)cc2)csc1NC(=O)c1c(-c2ccccc2)noc1C	0	20µM	0	0	0	0
COc1ccc(Br)cc1CN(C)CC(=O)Nc1cccc(S(=O)(=O)N2CCCC2)c1	0	-	0	0	0	-
C=CCN1C(=O)c2ccc(C(=O)N(C)CC(=O)Nc3ccccc3Br)cc2C1=O	0	22µM	0	0	0	0
Cc1cc(=O)oc2cc(OC(C)C(=O)Nc3ccc(N4CCCCC4)cc3)ccc12 (stereo not given)	0	0	0	?	0	0
COc1cc2[nH]c(=O)n(CCCCCC(=O)N3CC=C(c4ccccc4)CC3)c(=O)c2cc1OC	0	18µM	0	0	0	0
Cc1ccc(S(=O)(=O)CC(=O)c2ccc(C(C)(C)C)cc2)cc1	0	28.2µM	0	0	0	0
CC(=O)Nc1ccc(Nc2cc(C)nc3c(-c4ccc(Cl)cc4)c(C)nn23)cc1	0	28.2µM	0	0	0	0
Cc1cc(C)c2nccc(/C=C/c3ccc(N(C)C)cc3)c2c1	-	0	-	-	-	-
CN(c1ccc(C(=O)NCCSC(C)(C)C)cc1)S(C)(=O)=O	0	10µM	0	0	0	0
COC(=O)c1cc2c(ccc3ccccc32)oc1=O	0	0	-	0	?	-
Cc1cc(N)ccc1N1CCCC1	0	0	0	?	0	0
O=C(N/N=C\c1ccncc1)c1ccccc1O	0	-	0	0	0	0
CN(CC(=O)Nc1cccc(F)c1)C(=O)c1cc(-c2ccccc2)nc2ccccc12	0	0	0	0	0	-
CCOC(=O)C1CCN(C(=O)c2cnn3c(C)cc(C)nc23)CC1	0	32µM	0	0	0	0
O=c1[nH]c(N2CCN(Cc3ccccc3)CC2)nc2c1CCC2	0	-	0	0	0	0
COC(=O)c1ccc(C2C(C(=O)c3cc4ccccc4o3)=C(O)C(=O)N2CCN2CCOCC2)cc1 (stereo not given)	0	0	0	0	10µM	-
COc1cccc(C2C(C(=O)Nc3ccc(Cl)cc3)=C(C)Nc3nc4ccccc4n32)c1OC (stereo not given)	-	0	-	0	-	-
O=C(COc1ccccc1)Nc1ccc(-c2nnc(-c3ccco3)o2)cc1	0	20µM	0	0	0	0
CC(C)Cc1nnc(NC(=O)CCC(=O)N2CCN(c3ccccn3)CC2)s1	0	25.1µM	0	0	0[7.66 µM]	0
Cc1ccc(NC(=O)c2ccc(NC(=O)N3CCSc4ncccc43)cc2)cc1Cl	-	32µM	-	?	-	-
COc1cccc(/C=C/c2onc(C)c2S(=O)(=O)N2CCC(C(=O)N3CCC(C)CC3)CC2)c1	-	31.6µM	-	0	-	-
CC(=O)C1CCN(c2ncc(-c3cccc(N(C)C)c3)s2)CC1	-	-	-	0	-	-
CC(Oc1ccc(F)cc1)c1ccnc2nc(/N=C/N(C)C)nn12 (stereo not given)	0	-	0	0	0	0
O=C(c1ccc(=O)oc1)N1CCOCC1	0	31.6µM	0	-	0	0

Screening results (PubChem)
